# Measurements as given in PubChem BioAssay AID2320 (National Center for Advancing Translational Sciences (NCATS), 2010).
# Results filed as inconclusive are left out. A call without a number means that no potency is given here. Calls of active or inactive are those of the source. Calls follow the shape of the full dose curve.
# Assay: A qHTS for Small Molecule Inhibitors of Shiga Toxin (Confirmatory); also: nearly all actives have a fitted effect of over 75% in size
# Conditions: Cell-based Shiga toxin protection reporter assay; series mostly up to 38.3 µM
# Potency is read from the fitted curve at half-maximal effect.
row,Structure (SMILES),Potency
1,Cc1ccc(CSc2nnc(CCCCCNC(=O)OC(C)(C)C)o2)cc1,inactive
2,Cc1ccc([N+](=O)[O-])cc1NC(=O)CSc1nncn1-c1ccccn1,inactive
3,O=C(NCCCO)/C(=C\c1ccco1)NC(=O)c1ccco1,inactive
4,Cc1nc(SCC(=O)Nc2cc(C)on2)c2c3c(sc2n1)CCCC3,inactive
5,COC(=O)c1ccc(C)c(NC(=O)CCSc2ccc(Cl)cc2)c1,inactive
6,COc1ccccc1NC(=O)CSc1nnc(CC(=O)Nc2ccccc2F)n1C,inactive
7,COC(=O)c1ccc(-c2ncc(-c3cccc4ccccc34)o2)cc1,7.11 µM (active)
8,O=C(O)c1ccn(Cn2cnc3ccccc32)n1,inactive
9,O=C(O)c1cc(S(=O)(=O)Nc2ccc(OCc3ccccc3)cc2)ccc1Br,7.11 µM (active)
10,Cc1c(C(=O)Nc2nc3ccccc3[nH]2)oc2ccc(Br)cc12,11.3 µM (active)
11,Cc1sc(NC(=O)CCCC(=O)O)c(C(N)=O)c1-c1ccccc1,11.3 µM (active)
12,CCOc1cc(S(=O)(=O)N2CCN(Cc3ccccc3)CC2)ccc1Br,inactive
13,CCOc1ncccc1C(=O)Nc1c(C)n(C)n(-c2ccccc2)c1=O,inactive
14,Cc1cc(N/C=C\c2nnnn2-c2ccccc2)no1,22.5 µM (active)
15,Cc1cccc(C(=O)Nc2scc(CC(C)C)c2C(=O)O)c1,inactive
16,CN(C)C(CNC(=O)CCC(=O)c1ccc(Br)cc1)c1ccccc1 (centres undefined),inactive
17,CCN(CCn1cccn1)Cc1nc(-c2ccccc2)no1,inactive
18,O=C(Nc1ccc2oc(-c3ccccc3)nc2c1)c1ccc2c(c1)OCCO2,14.2 µM (active)
19,CC1Cc2ccccc2N1Cc1cc(=O)n2ccsc2n1 (centres undefined),inactive
